The text below walks through data of PubChem BioAssay.

A short description of assay [1]: HepG2 liver cancer cell viability effects, profiling panel, resazurin fluorescence, 24 h, PK04 Diversity Set (AID 1172). Further: test concentration not given here. The settings on record: higher = more signal. In general terms: Resazurin is reduced to fluorescent resorufin, in cell work by metabolically active cells.
Assay [2] can be described thus: basal S. cerevisiae growth modulation, no modifier, primary screen, OD600, strain BY4716, 24 h, basal condition (AID 1173). The settings on record: OD600, 24 h, higher = more signal, called active from +8 up or from −8 down.
Assay [3] is described as follows: MM1S myeloma cell viability, profiling panel, resazurin fluorescence, basal, 24 h, PK04 Diversity Set (AID 1174).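 Further: MM1S multiple myeloma cell line; test concentration not given here.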 The settings on record: higher = more signal, called active from +8 up or from −8 down.
The target of assay [4] is Dihydroorotate dehydrogenase (quinone), mitochondrial (Plasmodium falciparum (isolate 3D7)) (UniProt Q08210). The assay is described as follows: PfDHODH enzyme inhibitors, primary screen, biochemical, C-terminal His tag, absorbance 600 nm (AID 1175).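 Further: recombinant parasite enzyme with a five histidine tag at its C terminus; test concentration not given here.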 The settings on record: DCIP absorbance 600 nm, higher = more signal, called active from +8 up or from −8 down.
A short description of assay [5]: P. aeruginosa biofilm formation inhibitors, primary screen, strain PAO1, LB-PBS medium, absorbance 600 nm (AID 1176). Further: test concentration not given here. The settings on record: P. aeruginosa PAO1 growth/biofilm, A600, 12 h; higher = more signal.
A short description of assay [6]: S. cerevisiae RM11-1a growth modifiers, primary screen, strain RM11-1a, OD600, basal, 24 h (AID 1177).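 Further: cultures grown under basal conditions with no added stressor; test concentration not given here.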 The settings on record: OD600, 24 h, higher = more signal, called active from +8 up or from −8 down.
Assay [7] is described as follows: E. coli acrAB mutant growth effects, primary screen, E. coli filamentation inducers, strain DRC39, OD650, 24 h (AID 1178).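 Further: growth measured as culture turbidity by optical density at 650 nm; test concentration not given here.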 The settings on record: higher = more signal, called active from +8 up or from −8 down.
Assay [8] in a line: E. coli acrAB mutant growth effects, primary screen, E. coli filamentation inducers, strain DRC39, OD650, 48 h (AID 1179).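 Further: screen aims at cell division blockers that make cells filament.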 The settings on record: E. coli DRC39 delta-acrAB growth, higher = more signal, called active from +8 up or from −8 down.
A short description of assay [9]: RPMI8226 myeloma cell viability, profiling panel, resazurin fluorescence, basal, 24 h, PK04 Diversity Set (AID 1180).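 Further: RPMI8826 multiple myeloma cell line at 5000 cells per well; test concentration not given here.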 The settings on record: higher = more signal.
For assay [10], the target named is E3 ubiquitin-protein ligase XIAP (Homo sapiens) (UniProt P98170). The assay is described as follows: XIAP binders, primary screen, biophysical, small-molecule microarray, fluorescence 635 nm (AID 1181).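 Further: score merges 667 nm emission and signal to noise over triplicate slides.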 The settings on record: small-molecule microarray binding, higher = more signal.

Each structure is given as a SMILES string. Active and inactive are the calls of the source. Unless noted, how the calls were made is not given here.

Sequence of E3 ubiquitin-protein ligase XIAP (Homo sapiens) (P98170 whole entry, looked up): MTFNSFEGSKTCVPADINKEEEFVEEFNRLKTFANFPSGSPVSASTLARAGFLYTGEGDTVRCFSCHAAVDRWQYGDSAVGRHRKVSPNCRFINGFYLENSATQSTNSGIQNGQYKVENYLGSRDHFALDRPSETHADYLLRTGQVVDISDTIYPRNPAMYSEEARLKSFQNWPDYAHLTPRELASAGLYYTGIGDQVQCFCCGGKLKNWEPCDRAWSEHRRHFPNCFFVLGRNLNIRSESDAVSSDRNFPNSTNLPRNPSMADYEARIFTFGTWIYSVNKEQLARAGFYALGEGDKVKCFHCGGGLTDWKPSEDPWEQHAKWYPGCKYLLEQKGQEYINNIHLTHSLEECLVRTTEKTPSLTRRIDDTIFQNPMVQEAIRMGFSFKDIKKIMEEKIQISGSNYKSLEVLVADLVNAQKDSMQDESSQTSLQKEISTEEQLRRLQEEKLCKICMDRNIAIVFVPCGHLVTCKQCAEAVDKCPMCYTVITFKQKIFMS
Sequence of Dihydroorotate dehydrogenase (quinone), mitochondrial (Plasmodium falciparum (isolate 3D7)) (Q08210 whole entry, looked up): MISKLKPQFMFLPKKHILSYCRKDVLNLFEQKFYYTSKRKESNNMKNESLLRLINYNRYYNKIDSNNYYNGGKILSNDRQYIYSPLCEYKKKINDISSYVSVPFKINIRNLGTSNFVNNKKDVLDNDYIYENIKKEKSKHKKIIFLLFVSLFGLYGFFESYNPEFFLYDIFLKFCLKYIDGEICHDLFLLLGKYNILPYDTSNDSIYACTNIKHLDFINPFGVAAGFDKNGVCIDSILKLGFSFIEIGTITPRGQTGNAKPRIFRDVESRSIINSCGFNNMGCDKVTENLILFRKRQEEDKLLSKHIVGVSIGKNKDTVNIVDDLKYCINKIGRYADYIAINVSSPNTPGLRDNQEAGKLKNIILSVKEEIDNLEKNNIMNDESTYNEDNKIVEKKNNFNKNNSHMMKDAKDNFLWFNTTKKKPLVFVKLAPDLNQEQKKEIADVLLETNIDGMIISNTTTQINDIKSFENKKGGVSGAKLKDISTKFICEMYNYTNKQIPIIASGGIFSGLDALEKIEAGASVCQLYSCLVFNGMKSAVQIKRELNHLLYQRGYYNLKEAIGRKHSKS

Turning to `CO[C@H]1O[C@H](CO)[C@@H](OC(=O)Nc2ccccc2-c2ccccc2)[C@H](OC(=O)Nc2ccc3c(c2)OCO3)[C@H]1OC(=O)Nc1ccc2c(c1)OCO2`, the z-score was -0.396 in assay [1]; 1.66 (inactive) in assay [2]; -0.262 (inactive) in [3]; 3.65 (inactive) in assay [5]; 2.5 (inactive) in [6]; 1.2 (inactive) in assay [7]. For the same molecule, the figures for the z-score in assay [8] and in [9] were 0.0265 (inactive) and -0.564, respectively. The composite z-score in assay [4] is -0.763 (inactive); in [10] it was 0.25.
On to `COc1ccc(-c2nc(-c3ccccc3)c3c(c2C)CO[Si]3(C(C)C)C(C)C)cn1`, for which the z-score in [1] is 0.539; in assay [2], 0.232 (inactive); in [3] it was 0.151 (inactive); in [5], 1.35 (inactive); in assay [6] it was -0.278 (inactive); in [7] it was -0.512 (inactive). Also, the z-score in assay [8] is -0.329 (inactive); in [9], -0.82. In addition, the composite z-score in assay [4] was 0.366 (inactive); in assay [10], -0.0943.
`C=CCOC(=O)[C@H]1[C@@H]2C(=O)O[C@@H](c3ccccc3)[C@@H](c3ccccc3)N2[C@@H](c2ccc(OCCOC(=O)[C@H]3C[C@H]4C(=O)N[C@@H](CCCCNC(C)=O)C(=O)N4[C@H]3c3ccc(O)cc3)cc2)[C@]12C(=O)Nc1ccccc12`: the z-score in [1] was 2.07; in assay [2], -1.68 (inactive); in assay [3], 1.74 (inactive); in assay [5] it was 2.52 (inactive); in [6], -2.05 (inactive); in assay [7] it was 2.63 (inactive). Moreover, the values for the z-score in [8] and in assay [9] were 2.11 (inactive) and 1.11, respectively. Further, the composite z-score in assay [4] was -0.875 (inactive); in [10] it was 0.0013.
For the molecule `COc1cc2c(cc1OC)CN(C(=O)[C@@H]1[C@H]3C(=O)O[C@H](c4ccccc4)[C@H](c4ccccc4)N3[C@H](c3ccc(OCCO)cc3)[C@@]13C(=O)Nc1ccccc13)CC2`, the z-score in [1] is -0.44; in assay [2], 1.39 (inactive); in [3], -1.54 (inactive); in assay [5], 3.15 (inactive); in [6] it was 4.05 (inactive); in assay [7], 0.144 (inactive). Moreover, the z-score in [8] was 0.919 (inactive); in [9] it was -0.0976. The composite z-score is -1.09 (inactive) in [4] and -0.0763 in assay [10].
Consider `C[N+](C)(C)CCCCCCNC(=O)[C@H]1C[C@H]2C(=O)NCC(=O)N2[C@H]1c1ccc(O)cc1`, for which the z-score in assay [1] was 0.767; in [2], -0.275 (inactive); in assay [3], -0.301 (inactive); in assay [5], 0.823 (inactive); in [6], 0.0387 (inactive); in assay [7] it was -0.298 (inactive). The z-score in assay [8] is -0.785 (inactive); in [9], -0.116. Also, the results for the composite z-score in [4] and in assay [10] were -0.435 (inactive) and 0.175, respectively.
Turning to `C=C(/C(=C/C[C@H](OC(C)=O)c1ccccc1OCCO)c1cc(C(=O)OC)ccc1OC)C(C)C`, the z-score in [1] was -0.169; in assay [2], -2.2 (inactive); in [3] it was 0.121 (inactive); in assay [5], -0.529 (inactive); in assay [6] it was -0.0703 (inactive); in assay [7], -0.0536 (inactive). The values for the z-score in [8] and in assay [9] were -0.216 (inactive) and 0.0967, respectively. In addition, the composite z-score in [4] was -1.96 (inactive); in assay [10], 0.13.
As for `CCOc1cc(C(O)C2C=CC3C(=O)N(C)C(=O)C3N2Nc2ccccc2)ccc1O` (stereo not given), the z-score in assay [1] was -0.687; in assay [2], 1.11 (inactive); in assay [3], -0.328 (inactive); in [5], 0.807 (inactive); in assay [6], 2.32 (inactive); in assay [7] it was -0.501 (inactive). In addition, the z-score in assay [8] is -0.861 (inactive); in assay [9], -0.323. Also, the composite z-score in assay [4] is 0.684 (inactive); in assay [10], 0.312.
Turning to `Cc1ccccc1C(O)C1C=CC2C(=O)N(C)C(=O)C2N1N(c1ccccc1)c1ccccc1` (stereo not given), the z-score is -0.417 in assay [1]; 0.0882 (inactive) in [2]; -0.166 (inactive) in [3]; 0.53 (inactive) in [5]; 0.591 (inactive) in assay [6]; -0.209 (inactive) in assay [7]. Further, the z-score in [8] is -0.334 (inactive); in assay [9] it was -0.0373. Also, the results for the composite z-score in assay [4] and in [10] were 0.0842 (inactive) and 0.396, respectively.
As for `CC(=O)NCCCC[C@@H]1NC(=O)[C@@H]2C[C@H](C(=O)NCCCC[N+](C)(C)C)[C@H](c3ccc(O)cc3)N2C1=O`, the z-score in assay [1] was -0.294; in assay [2], -0.0108 (inactive); in [3], -1.23 (inactive); in assay [5], 2.35 (inactive); in assay [6], 0.55 (inactive); in assay [7], -0.0376 (inactive). The figures for the z-score in [8] and in assay [9] were -1.1 (inactive) and -1.2, respectively. Also, the composite z-score in assay [4] is -30.7 (active); in assay [10] it was -0.168.
Turning to `COCCCNC(=O)[C@@]1(Cc2ccccc2N=[N+]=[N-])COC(c2ccc(OCCCO)cc2)=N1`, the z-score in assay [1] was 0.677; in [2], -1.68 (inactive); in assay [3], -0.583 (inactive); in assay [5], -0.76 (inactive); in assay [6], 0.483 (inactive); in assay [7] it was 0.349 (inactive). For the same molecule, the z-score in assay [8] is 0.746 (inactive); in [9] it was 0.895. Further, the figures for the composite z-score in assay [4] and in assay [10] were 0.962 (inactive) and 0.0049, respectively.
For `CCOC(=O)C1=C[C@@H](c2ccccc2)N(S(=O)(=O)c2ccc(C)cc2)[C@H]1c1ccccc1Cl`, the z-score is -0.695 in assay [1]; 2.1 (inactive) in assay [2]; -0.898 (inactive) in assay [3]; 0.244 (inactive) in [5]; 2.01 (inactive) in assay [6]; -0.581 (inactive) in [7]. In addition, the results for the z-score in assay [8] and in assay [9] were -0.591 (inactive) and -1.88, respectively. Also, the composite z-score in assay [4] was 0.268 (inactive); in assay [10], -0.136.
Turning to `COc1ccc([Si](C)(C)[C@@H]2[C@@H](CCO)O[C@]3(C(=O)N(Cc4ccc(N5CCCCC5=O)cc4)c4ccccc43)[C@H]2C)cc1`, the z-score in assay [1] is -0.723; in assay [2], -0.173 (inactive); in assay [3], -0.75 (inactive); in assay [5] it was 1.45 (inactive); in [6], 2.69 (inactive); in assay [7], 1.99 (inactive). The z-score in assay [8] is 1.14 (inactive); in assay [9], -2.24. Also, the results for the composite z-score in assay [4] and in [10] were -3.05 (inactive) and -0.184, respectively.
